DT40 TDP1 no CPT = qHTS for Inhibitors of human tyrosyl-DNA phosphodiesterase 1 (TDP1): qHTS in cells in absence of CPT; DT40 Tdp1-/- hTDP1 cells, no CPT, ATP luminescence, 48 h; AID 686978, 2013; 420,000 tested, 15% active; Potency, µM (series often up to 46.2 µM), most hits filed as inhibitors; further: nearly all actives have a fitted effect of over 55% in size
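Readout: luminescence from CellTiter-Glo after 30 min in the dark at RT. Cells: DT40 Tdp1-/- with stable hTDP1, 400/well. Exposure: compounds alone, ≥48 hr, 37 °C.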
DT40 TDP1 CPT = DT40-hTDP1 cell growth loss with CPT; chicken DT40 Tdp1-/-;hTDP1 cells + 20 nM CPT, ATP luminescence, 48 h; Potency, µM (top dose mostly 46.2 µM), actives largely listed as inhibitors; 420,000 tested, 12% active; AID 686979; further: nearly all actives have a fitted effect of over 55% in size
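Chicken DT40 Tdp1-/- cells complemented with human TDP1, 400 cells/well, exposed to compounds plus 20 nM camptothecin for at least 48 h at 37 C; viability read as ATP content by CellTiter-Glo luminescence.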
ClpP mod = qHTS Assay for Activators of ClpP; ATP-dependent Clp protease proteolytic subunit (Bacillus subtilis (strain 168)), P80244; purified B. subtilis ClpP, FRET peptide cleavage, 20 min; Potency, µM (highest dose often 57.5 µM); 340,000 tested, 1.9% active; AID 651965, 2013; active means well fitted falling curve with a large enough effect; inconclusive means small, poorly fitted or top-dose-only effect; inactive means no such curve, though single readings can be large or run the other way; further: the source files actives as falling curves though it sought activators and does not explain the sign; nearly all actives have a fitted effect of over 65% in size
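Purified B. subtilis ClpP, 10 microg/mL final in Tris/HCl pH8 with KCl, BSA, glycerol and Tween-20, cleaved an Abz/nitrotyrosine-quenched decapeptide. Fluorescence (ex 320, em 430) was read at 0 and 20 min at room temperature. Delta was normalized to 5.8 microM ADEP and DMSO/no-enzyme controls.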
TDP1 inh = TDP1 (human) enzyme inhibition. 350,000 tested, 0.28% active. Q9NUW8. recombinant TDP1, AlphaScreen DNA substrate cleavage. Potency, µM (titrated, usually from 130 µM), usual class: inhibitors. AID 485290; further: nearly all actives have a fitted effect of over 40% in size
Target sequence (Q9NUW8 whole entry, looked up): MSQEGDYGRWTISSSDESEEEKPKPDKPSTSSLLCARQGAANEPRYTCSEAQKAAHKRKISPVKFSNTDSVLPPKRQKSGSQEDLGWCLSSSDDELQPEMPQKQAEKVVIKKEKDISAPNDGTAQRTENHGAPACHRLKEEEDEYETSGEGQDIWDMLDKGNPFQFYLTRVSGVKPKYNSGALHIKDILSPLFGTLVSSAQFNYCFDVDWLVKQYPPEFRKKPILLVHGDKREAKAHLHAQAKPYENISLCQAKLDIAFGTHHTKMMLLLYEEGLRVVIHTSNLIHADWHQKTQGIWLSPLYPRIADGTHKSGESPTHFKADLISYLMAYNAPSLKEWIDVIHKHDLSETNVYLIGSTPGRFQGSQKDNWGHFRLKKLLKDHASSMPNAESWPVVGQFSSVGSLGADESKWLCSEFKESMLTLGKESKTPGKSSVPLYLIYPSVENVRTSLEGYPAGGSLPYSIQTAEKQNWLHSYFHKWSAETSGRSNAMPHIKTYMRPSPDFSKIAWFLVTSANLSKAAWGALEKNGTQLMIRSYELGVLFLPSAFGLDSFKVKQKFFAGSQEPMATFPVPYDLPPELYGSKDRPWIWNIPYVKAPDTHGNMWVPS
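Signal: AlphaScreen proximity between streptavidin donor and anti-FITC acceptor beads on intact substrate. Reaction: Tdp1 1 nM, substrate 15 nM final, 5 min RT after 15 min compound preincubation.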
Numbers stand for hits; ! = not active in a repeat; [ ] = remark or other dose. Most compounds without a hit are left out; they make up all but 17% or so of the library. Unless noted, the call rests on the fitted dose curve; in most records, active means well fitted curve in the direction sought with a large enough effect; inconclusive means small, poorly fitted or top-dose-only effect, or another doubt; inactive means no such curve, though single readings can be large; an effect the other way counts as inactive or inconclusive.

For CN1C(=O)c2cccc3c(Cl)ccc(c23)C1=O the results were DT40 TDP1 no CPT inactive, DT40 TDP1 CPT inactive, ClpP mod 16µM and TDP1 inh inactive.
CC(=O)Nc1cccc(-c2csc(Nc3ccccn3)n2)c1 was read as DT40 TDP1 no CPT inconclusive, DT40 TDP1 CPT inconclusive, ClpP mod inactive and TDP1 inh inactive.
For COc1ccc(C)cc1NC(=O)c1cc(S(=O)(=O)NCCC2=CCCCC2)ccc1F the results were DT40 TDP1 no CPT inconclusive, DT40 TDP1 CPT 20.6µM, ClpP mod inactive and TDP1 inh inactive.
`O=C(O)CSc1c(-c2cccs2)[nH]c2ccccc12` gave DT40 TDP1 no CPT inconclusive, DT40 TDP1 CPT inconclusive, ClpP mod inactive and TDP1 inh inactive.
Screening O=S(=O)(NCCc1ccccc1)c1ccc(Br)cc1 returned DT40 TDP1 no CPT inconclusive, DT40 TDP1 CPT inactive and TDP1 inh inactive.
Screening O=C(CN1C(=O)NC2(CCCCCC2)C1=O)Nc1ccc2c(c1)CCC2 returned DT40 TDP1 no CPT 12µM, DT40 TDP1 CPT inconclusive and TDP1 inh inactive.
`Cc1ccc(NC(=O)CCSc2nc(-c3ccc4c(c3)OCO4)cc(C(F)(F)F)n2)cc1` gave ClpP mod inactive and TDP1 inh inactive.
Screening FC(F)Oc1ccc(NC(=S)NCc2ccccc2)cc1Cl returned DT40 TDP1 no CPT inconclusive, DT40 TDP1 CPT 15.8µM, ClpP mod inactive and TDP1 inh inactive.
`Cc1cc(C)n(CC(=O)NNC(=O)c2ccc(S(C)(=O)=O)cc2)n1` gave DT40 TDP1 no CPT inactive, DT40 TDP1 CPT inactive and TDP1 inh inactive.
For O=C(CSc1nnc(-c2ccncc2)o1)N1CCc2ccccc2C1 the results were DT40 TDP1 no CPT inactive, DT40 TDP1 CPT inactive and TDP1 inh inactive.
Screening COc1c(O)cc2oc3cc(O)c(CC=C(C)C)c(O)c3c(=O)c2c1CC=C(C)C returned DT40 TDP1 no CPT 11.9µM, DT40 TDP1 CPT 18.8µM and TDP1 inh inactive.
Cc1ccc(SCc2nc3ccccc3n2CC(=O)Nc2ccccc2)cc1 was read as DT40 TDP1 no CPT inconclusive, DT40 TDP1 CPT inconclusive, ClpP mod inactive and TDP1 inh inactive.
`Cc1ccc(C)c(NC(=O)CN(C)C(=O)c2cc(C3CC3)nn2-c2ccccc2)c1` gave DT40 TDP1 no CPT inconclusive, DT40 TDP1 CPT 16.4µM, ClpP mod inactive and TDP1 inh inactive.
Screening CN1c2ccccc2C(O)=C(C(=S)Nc2ccc(F)c(Cl)c2)S1(=O)=O returned DT40 TDP1 no CPT 18.4µM, DT40 TDP1 CPT inconclusive, ClpP mod inactive and TDP1 inh inactive.
Cc1cc(C)c2cc(C#N)c(NCCCNC(=O)c3ccncc3)nc2c1 was read as DT40 TDP1 no CPT inconclusive, DT40 TDP1 CPT inconclusive and ClpP mod inactive.
`COc1cc(OC)c(OC)cc1/C=C/c1nc2ccccc2o1` gave DT40 TDP1 no CPT 13µM, DT40 TDP1 CPT inconclusive and ClpP mod inconclusive.
For O=C(Cn1ncc2c([nH]c3ccccc32)c1=O)NCc1cccc(Cl)c1 the results were DT40 TDP1 no CPT inactive, DT40 TDP1 CPT inactive, ClpP mod inactive and TDP1 inh inactive.
For C[C@H](NCc1ccccc1)c1ccccc1 the results were TDP1 inh inactive.
COc1ccc(NC(C)=O)cc1NC(=O)CN1CCN(CC(=O)Nc2ccccc2Cl)CC1 was read as DT40 TDP1 no CPT 20.6µM, DT40 TDP1 CPT inconclusive, ClpP mod inactive and TDP1 inh inactive.
`Cc1nc(SCC(=O)c2cc(C)n(C3CC3)c2C)c2ccccc2n1` gave DT40 TDP1 no CPT 7.3µM, DT40 TDP1 CPT 8.2µM and ClpP mod inactive.
Screening CC(C)c1ccc(-c2noc(SCC(=O)N3CCCCC3)n2)cc1 returned DT40 TDP1 no CPT 12µM, DT40 TDP1 CPT inconclusive, ClpP mod inactive and TDP1 inh inactive.
O=c1c2ccccc2nc(/C=C/c2cc(Br)ccc2O)n1CCO was read as DT40 TDP1 no CPT 15µM, DT40 TDP1 CPT inconclusive and ClpP mod inactive.
For CCN1C[C@@H]2[C@@H]3C(=O)N(Cc4ccccc4)C(=O)[C@@H]3[C@](C)(C1=O)N2C(=O)c1ccc(Cl)c(Cl)c1 the results were DT40 TDP1 no CPT inconclusive, DT40 TDP1 CPT inconclusive and ClpP mod inactive.
For COCC(=O)Nc1cc(C(=O)N2CCN(c3ccccc3)CC2C)c2c(c1)nc(-c1ccncc1)n2C (stereo not given) the results were DT40 TDP1 no CPT inactive and DT40 TDP1 CPT inactive[9.04 µM].
CCCCCCSc1cc(-c2nc3ccc(C)cn3c2NCCCC)ccc1OC was read as DT40 TDP1 no CPT inconclusive, DT40 TDP1 CPT inconclusive, ClpP mod inactive and TDP1 inh inactive.
`O=S(=O)(c1c(F)cccc1F)N1CCCC2CCCCC21` (stereo not given) gave DT40 TDP1 no CPT 21µM, DT40 TDP1 CPT inconclusive, ClpP mod inactive and TDP1 inh inactive.
`CCn1c(NCc2ccccn2)nc2c1c(=O)n(C)c(=O)n2C` gave DT40 TDP1 no CPT inactive, DT40 TDP1 CPT inactive, ClpP mod inactive and TDP1 inh inactive.
For CCC(C)Sc1nc2c(c(=O)[nH]c(=O)n2C)n1CCc1ccccc1 (stereo not given) the results were DT40 TDP1 no CPT inconclusive, DT40 TDP1 CPT inactive, ClpP mod inactive and TDP1 inh inactive.
Screening CN=Cc1c(NC)nc2c(C)cccn2c1=O returned DT40 TDP1 no CPT inactive, DT40 TDP1 CPT inactive, ClpP mod 40µM and TDP1 inh inactive.
Screening CCOc1ccc(NC(=O)c2cc(S(=O)(=O)N3CCc4ccccc43)ccc2F)cc1 returned DT40 TDP1 no CPT 9.2µM, DT40 TDP1 CPT 8.2µM, ClpP mod inactive and TDP1 inh inactive.
For Cn1nc(C(=O)N2CCN(c3ccccc3F)CC2)c2c1-c1ccccc1S(=O)(=O)C2 the results were DT40 TDP1 no CPT inconclusive, DT40 TDP1 CPT 15µM!, ClpP mod inactive and TDP1 inh inactive.
Screening CCOC(=O)C1CCN(c2c(C(=O)c3ccccc3)cnc3ccc(Cl)cc23)CC1 returned DT40 TDP1 no CPT 18.4µM, DT40 TDP1 CPT 23.1µM and ClpP mod inactive.
`Cc1cn2c(=O)cc(COC(=O)COc3ccc(C)c(C)c3)nc2s1` gave DT40 TDP1 no CPT inactive, DT40 TDP1 CPT inactive, ClpP mod inactive and TDP1 inh inactive.
For Cc1cccc(NC(=O)CSc2nc3n[nH]c(C)c3c(=N)n2-c2cccc(Cl)c2)c1 the results were DT40 TDP1 no CPT 15µM, DT40 TDP1 CPT 18µM, ClpP mod inconclusive and TDP1 inh inactive.
For CC1(OC(=O)CCc2ccccc2)C(=O)C=C2C=C3CCCN3C=C2C1=O (stereo not given) the results were DT40 TDP1 no CPT inactive, DT40 TDP1 CPT inactive, ClpP mod inactive and TDP1 inh 4.5µM!.

Source: PubChem (National Center for Advancing Translational Sciences (NCATS))
